SMARCA2 act: increases SMARCA2 function in MMTV reporter cells | MG213 cells, MMTV-luciferase reporter, dexamethasone, overnight | activation, % at 9.1 µM | 370,000 tested, 1% active | AID 652017; in the data active = activation above about 7.8%;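 also: 0% = vehicle wells and 100% = reference activator wells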
GASC-1 inh: blocks human GASC-1 demethylase activity; Q9H3R0; GST-JMJD2C(1-420) H3K9me3 demethylation, DELFIA europium; inhibition, % at 2.35 µM; 330,000 tested, 0.069% active; AID 2099;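 active = more than half of a compound's replicate wells show inhibition beyond 50%, single wells judged on their own value; inconclusive = some, but no more than half, of replicates pass 50% inhibition; inactive = no replicate passes 50% inhibition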;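 also: signal counts dimethyl H3K9 product captured on neutravidin plate; 0% = median of DMSO wells and 100% = 0.3 times that DMSO median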
MIN6 prolif: induces beta-cell replication in MIN6 cells; MIN6 cells proliferation, ATPlite luminescence, 48 h; cells starved in 0.2% serum; 100% = growth in 10% serum; proliferation, % at 10 µM; 330,000 tested, 0.29% active; AID 2380;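 active = compounds whose signal lies at least 3.5 SD above the mean of all wells on their plate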;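 also: 0% = DMSO-treated cells in low-serum medium and 100% = 10% serum control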
ALR H2O2 inh: blocks human ALR sulfhydryl oxidase activity. 290,000 tested, 3.8% active. inhibition, % (no concentration beside the values). purified ALR, DTT oxidation, H2O2 HRP-luminol luminescence. P55789;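 active = mean replicate inhibition above about 79%, with every replicate also reaching it, limit read from the data; inconclusive = only one of the two criteria met; inactive = mean below limit and not every replicate reaching it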
Target sequence (P55789 whole entry, looked up): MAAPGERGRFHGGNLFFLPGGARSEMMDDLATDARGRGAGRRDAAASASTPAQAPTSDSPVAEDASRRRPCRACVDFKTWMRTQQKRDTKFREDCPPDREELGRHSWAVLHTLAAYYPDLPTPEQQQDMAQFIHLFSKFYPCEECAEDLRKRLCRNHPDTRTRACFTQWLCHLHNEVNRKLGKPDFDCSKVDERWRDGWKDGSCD
Granule exo inh: blocks lytic granule exocytosis. TALL-104 LAMP-1 surface exposure, flow cytometry; cells stimulated with thapsigargin and PMA. inhibition, % at 10 µM. 360,000 tested, 0.66% active;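 active = inhibition above about 55%, limit read from the data; inconclusive = no clear call, values can overlap the other calls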
PfM18AAP inh: blocks P. falciparum M18 aspartyl aminopeptidase; inhibition, % at 7.35 µM; 290,000 tested, 1.2% active; recombinant PfM18AAP, H-Glu-NHMec fluorogenic cleavage;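 active = inhibition above the campaign mean inhibition over all tested compounds plus 3 SD, cut at about 28% in these data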;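 also: 0% = plate median of test compound wells and 100% = 2 mM ZnCl2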
Exocytosis CP01: lytic granule exocytosis inhibition. shares compounds with Granule exo inh. TALL-104 cells, LAMP-1 externalization, flow cytometry; stimulated with PMA plus thapsigargin. inhibition, % at 10 µM. 1,500 tested, 11% active; in the data active = inhibition above about 60%;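 also: 0% = stimulated vehicle wells and 100% = unstimulated wells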
* = called active by the depositor; ? = inconclusive; nt = no result shown. An excerpt weighted towards active compounds, which were near 5.4% of everything screened.

SMILES	SMARCA2 act	GASC-1 inh	MIN6 prolif	ALR H2O2 inh	Granule exo inh	PfM18AAP inh	Exocytosis CP01
O=C(CCc1ccccc1)N[C@H]1[C@@H](OC(=O)c2ccco2)CCC[C@]12C(=O)N(Cc1ccccc1)c1ccccc12	-2	nt	nt	nt	nt	nt	nt
CCc1nnc(NC(=O)C2CCCN(c3nc4ccccc4s3)C2)s1 (stereo unspecified)	-3	-36	-4	-10	-5	3	nt
CCOc1cccc(CN2CCCC(C(=O)c3cc(Cl)ccc3OC)C2)c1O (stereo unspecified)	3	-4	-2	nt	80*	-5	-9
Cc1ccc(NC(=O)c2oc3ccc(S(=O)(=O)N4CCOCC4)cc3c2C)cc1C	-3	55	0	nt	-2	2	nt
O=C(Nc1cc(C(F)(F)F)ccc1Cl)C(Sc1ccccn1)c1ccccc1 (stereo unspecified)	-1	-25	-6	-13	104*	-8	-14
c1ccc(Oc2nc(-c3cccnc3)nc3ccccc23)cc1	-4	9	-1	-6	83*	-4	-3
CCN(CC)CCN(C(=O)/C=C/c1cccs1)c1nc2ccc(C)cc2s1	-4	-10	-8	-1	4	3	nt
O=C(OC12CCCN(C1)/C(=C/c1ccccc1)C2)C1CCCCC1 (stereo unspecified)	-5	nt	nt	nt	nt	nt	nt
Cc1nc2ccccc2n1CC(O)Cn1c2ccccc2c2ccccc21 (stereo unspecified)	-3	-6	-5	-2	58*	-3	-10
CC(C)CC1C(=O)N(Cc2cn(CC3CCCCC3)nn2)CCS(=O)(=O)N1Cc1ccc(-c2ccncc2)cc1 (stereo unspecified)	3	nt	nt	nt	-3	nt	nt
O=C(NCc1ccc(C(=O)N2CCOCC2)cc1)c1cccc(Br)c1	-3	nt	nt	nt	nt	nt	nt
Cc1cc(N2CCN(C(=O)OC(C)(C)C)C[C@H]2C)ccc1N1CCN(Cc2ccccc2)[C@@H](C)C1	-6	nt	nt	nt	nt	nt	nt
O=C(CSc1nc2c(sc3ccccc32)c(=O)n1CCCN1CCCC1)NCc1ccccc1	4	-8	-6	-9	67*	16	8
Cc1ccc(N2CCN(S(=O)(=O)c3ccc4oc(=O)ccc4c3)CC2)c(C)c1	-2	29	-2	nt	86*	4	-13
COc1ccc(CCNC(=O)c2cc3c(=O)n4cccc(C)c4nc3n(CC3CCCO3)c2=N)cc1 (stereo unspecified)	-3	1	-4	-9	62*	-4	-4
O=C(O)CCCCCCCCCCCNC(=O)NC12CC3CC(CC(C3)C1)C2	1	1	3	-2	80*	nt	-3
O=C(COC(=O)Cc1c[nH]c2ccccc12)NC1CCCCC1	3	-8	-4	-12	77*	8	-3
COc1ccc(C(=O)NCC2(c3ccccc3)CCCC2)c(OC)c1	-2	18	-1	20	88*	-2	6
CCN(CC)CCn1c2c(c(SCC(=O)Nc3ccccc3Cl)nc1=O)CCC2	0	-6	2	44	13	nt	nt
Cc1ccc2sc(N(CCCN(C)C)C(=O)c3ccc(S(=O)(=O)N(C)Cc4ccccc4)cc3)nc2c1C	-1	?	-7	-7	66*	nt	58
CCN(Cc1cn(Cc2ccccc2)nn1)S(=O)(=O)c1ccccc1Br	-2	nt	nt	nt	nt	nt	nt
CCOc1ccccc1NC(=S)N1CCN(c2ccc(OC)cc2)CC1	-1	-19	0	57	-4	-3	nt
O=C(O)c1ccc(N/N=C/c2ccncc2)cc1	2	-4	1	11	-2	3	nt
Cc1ccc(Nc2cc(C)c(O)c(C)c2)cc1	0	3	-6	52	67*	13	19
O=C(NCCCN1CCN(c2ccc(F)cc2)CC1)NC12CC3CC(CC(C3)C1)C2	-1	-2	-6	1	56*	0	-4
CCN(CC)CCC(=O)N1C/C(=C/c2ccccc2)C(=O)/C(=C\c2ccccc2)C1	-8	nt	nt	nt	79*	nt	30
O=S1(=O)c2ccc(N3CCN(Cc4ccccc4F)CC3)cc2Oc2ccccc2CN1Cc1cn(Cc2cccc(F)c2)nn1	-4	nt	nt	nt	nt	nt	nt
c1ccc(CN2CCN(C3CCCSc4ccccc43)CC2)cc1 (stereo unspecified)	-2	-17	-2	0	60*	nt	-13
c1ccc(Cn2cc(CCOCc3ccccn3)c3ccccc32)cc1	5	nt	nt	nt	nt	nt	nt
COc1ccc(CN2CCC(N(CCc3ccccc3)Cc3ccccc3)CC2)c(OC)c1	-2	32	-6	nt	60*	-5	1

High-throughput results as filed in PubChem BioAssay.
